Source: PubChem BioAssay
Unmarked numbers belong to inactive results. Calls of active or inactive are those of the source. Unless noted, no stated cut-off is given here; in the data, active means inhibition above about 33%; inactive means the rest.

Tests used:
[1] = StAR promoter reporter inhibitors, counter-screen for LRH-1 inverse agonist project, cell-based, luminescence, high throughput (AID 651611; in the data active means inhibition above about 28%); conditions: StAR promoter luciferase reporter counterscreen, at 3.6 µM, active compounds read high
[2] = biological target: Nuclear receptor subfamily 5 group A member 2 (Homo sapiens) (UniProt O00482); experiment: LRH-1 (NR5A2) inverse agonists, retest, confirmation, cell-based, luminescence (AID 651613; in the data active means inhibition above about 42%;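 further: HEK293T cells co-transfected with LRH-1 and StAR promoter luciferase reporter; 0% = vehicle wells and 100% = parental cells lacking receptor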); conditions: cell-based LRH-1 luciferase reporter, inverse agonism; at 3.6 µM; active compounds read high
[3] = biological target: Steroidogenic factor 1 (Homo sapiens) (UniProt Q13285); experiment: SF1 (NR5A1) inverse agonists, counter-screen for LRH-1 inverse agonist project, cell-based, luminescence, high throughput (AID 651614; in the data active means inhibition above about 44%;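 further: cells cotransfected with StAR promoter reporter and SF1 expression vector; 0% = vehicle on cells with receptor and 100% = vehicle on cells lacking receptor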); conditions: cell-based SF1 luciferase reporter, at 3.6 µM, active compounds read high
[4] = VP16 transactivation reporter inhibitors, counter-screen for LRH-1 inverse agonist project, cell-based, luminescence, high throughput (AID 651615); conditions: Gal4-VP16 luciferase reporter cells, at 3.6 µM, active compounds read high

Chain of Steroidogenic factor 1 (Homo sapiens) (Q13285 whole entry, looked up, the tested form may be a part): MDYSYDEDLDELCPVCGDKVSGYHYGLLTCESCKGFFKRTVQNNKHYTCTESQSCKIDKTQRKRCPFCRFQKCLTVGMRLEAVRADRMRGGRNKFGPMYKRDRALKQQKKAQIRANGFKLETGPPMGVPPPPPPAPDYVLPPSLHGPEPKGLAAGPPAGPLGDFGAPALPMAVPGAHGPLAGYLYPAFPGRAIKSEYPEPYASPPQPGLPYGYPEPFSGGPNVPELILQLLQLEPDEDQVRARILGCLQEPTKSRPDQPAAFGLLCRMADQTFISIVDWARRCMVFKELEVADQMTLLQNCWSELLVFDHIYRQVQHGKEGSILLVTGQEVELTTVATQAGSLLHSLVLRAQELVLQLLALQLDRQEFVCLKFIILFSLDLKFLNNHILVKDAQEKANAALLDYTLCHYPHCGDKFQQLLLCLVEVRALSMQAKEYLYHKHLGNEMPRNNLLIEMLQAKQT
Chain of Nuclear receptor subfamily 5 group A member 2 (Homo sapiens) (O00482 whole entry, looked up): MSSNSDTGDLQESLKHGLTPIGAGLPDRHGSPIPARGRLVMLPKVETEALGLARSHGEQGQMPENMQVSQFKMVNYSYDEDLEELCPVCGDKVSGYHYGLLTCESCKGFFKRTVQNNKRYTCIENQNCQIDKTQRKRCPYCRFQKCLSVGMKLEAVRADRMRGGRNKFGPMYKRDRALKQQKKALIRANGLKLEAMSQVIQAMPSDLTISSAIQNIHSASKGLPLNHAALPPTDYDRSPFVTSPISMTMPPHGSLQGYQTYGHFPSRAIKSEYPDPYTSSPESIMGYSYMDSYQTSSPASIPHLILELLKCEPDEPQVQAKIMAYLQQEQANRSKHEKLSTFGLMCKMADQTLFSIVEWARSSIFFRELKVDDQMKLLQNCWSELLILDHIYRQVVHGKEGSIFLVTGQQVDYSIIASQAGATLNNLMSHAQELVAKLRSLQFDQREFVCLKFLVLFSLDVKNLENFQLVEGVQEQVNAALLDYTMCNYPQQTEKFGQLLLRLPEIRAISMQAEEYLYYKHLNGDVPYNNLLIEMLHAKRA

SMILES	inhibition [1]	inhibition [2]	inhibition [3]	inhibition [4]
Nc1ccccc1Nc1ccncc1[N+](=O)[O-]	0.62%	55.8% (active)	63.3% (active)	-1.54%
COc1ccc(/C=N/OCC(=O)NC(c2ccccc2)c2ccccc2)cc1OC	30.5% (active)	72.7% (active)	66.4% (active)	54.7% (active)
CCOc1ccc(CCNC(=O)COC(=O)c2c(C)nn(-c3ccccc3)c2C)cc1OCC	3.09%	41.6% (active)	28.1%	2.25%
COc1cc2c(cc1OC)-c1c(OC)c(OC)cc3ccnc(c13)C2=O	41.2% (active)	68.4% (active)	59% (active)	25.4%
Cc1ccc(Cl)cc1N1CCN(C(=O)C(C)n2ncn3cccc3c2=O)CC1 (stereo unspecified)	7.03%	35.4%	41.2%	2.84%
COc1ccc(CCNC(=O)c2cc(-c3ccco3)on2)cc1OC	-181%	43.8% (active)	50.5% (active)	-5.34%
COc1ccc(S(=O)(=O)N2CCOCC2)cc1N=Nc1sc(N)nc1-c1ccccc1	36.4% (active)	60.7% (active)	66.3% (active)	-3.07%
Cc1ccc(NC(=O)CSc2nnc(CCCCCNC(=O)OC(C)(C)C)o2)c(C)c1	12.2%	47.9% (active)	42.7%	4.4%
COc1ccc(NC(=O)CSc2nnc3ccc(-c4cccnc4)nn23)cc1OC	7.32%	42.1% (active)	41.9%	-8.78%
CCN(CC)S(=O)(=O)c1ccc(NC(=O)c2ccc(CN3CCOCC3)cc2)cc1	23.9%	57.5% (active)	57.4% (active)	54.4% (active)
CCOCC(=O)Nc1ccc(S(=O)(=O)NCCc2ccccc2)cc1	10.5%	48.3% (active)	43.2% (active)	11.4%
C#Cc1ccc(NC(=O)C2(C)CCN2C(=O)Cc2ccc(C(C)(C)C)cc2)cc1 (stereo unspecified)	4%	48% (active)	39%	43.9% (active)
CC(O)(c1cccnc1)c1nc(-c2cccc(C#N)c2)cs1 (stereo unspecified)	5.87%	53.4% (active)	54% (active)	7.33%
COc1ccc(N2CCN(C(=O)CSc3nnc(-c4cc5ccccc5cc4O)n3C)CC2)cc1	19.8%	59% (active)	58.3% (active)	13.6%
CCOc1ccc(C(C)=O)cc1COC(=O)c1cc([N+](=O)[O-])ccc1N1CCOCC1	15.1%	58.2% (active)	55.5% (active)	7.41%
CCOc1ccc(NC(=O)CN2CCN(C3c4ccccc4-c4ccccc43)CC2)cc1	9.85%	66.5% (active)	60.1% (active)	-0.77%
COc1ccccc1-c1nnc2sc(-c3ccc(N(C)C)cc3)nn12	50.1% (active)	31%	57.1% (active)	31.2% (active)

SMILES	inhibition [1]	inhibition [2]	inhibition [3]	inhibition [4]
C=CC(=O)Nc1cccc(Oc2ncnc3[nH]cc(-c4cnc5ccccc5c4)c23)c1	27.3%	67.9% (active)	65.6% (active)	18.2%
CCS(=O)(=O)Nc1cccc(-c2ccc3nnc(-c4cccnc4)n3n2)c1	21.7%	52.1% (active)	49.5% (active)	-31.6%
CC(CCc1ccccc1)NC(=O)COc1ccc(S(=O)(=O)N2CCOCC2)cc1[N+](=O)[O-] (stereo unspecified)	-7.62%	35.2%	31.7%	24.5%
O=C(CN1CCN(c2ccc([N+](=O)[O-])cc2)CC1)c1ccccc1	6.83%	60.3% (active)	48.5% (active)	9.99%
COc1ccc(-c2cc(-c3ccc(O)cc3)nc(N)c2C#N)cc1	27.8% (active)	58.3% (active)	49% (active)	-19.5%
S=C(Nc1ccc(Br)cc1)Nc1ccc2c(c1)OCCO2	-74.4%	-51.1%	-27.8%	-71.3%
CC(O)(c1ccc(F)c(F)c1)c1nc(-c2ccc(S(C)(=O)=O)cc2)cs1 (stereo unspecified)	3.51%	53.5% (active)	49.5% (active)	-2.47%
Cn1c(SCC(=O)Nc2ccc3nc(SCC(=O)NC4CC4)sc3c2)nnc1-c1ccccc1	12.3%	59.7% (active)	61.5% (active)	2.96%
O=C(NCc1ccc2c(c1)OCO2)c1cc([N+](=O)[O-])ccc1N1CCCCC1	44.1% (active)	36.2%	47.6% (active)	30.3%
CCOc1ccc(CCNC(=O)COC(=O)CCc2cc(OC)c(OC)c(OC)c2)cc1OCC	2.32%	50.1% (active)	47.2% (active)	2.92%
Cc1cc(SC#N)cc(C)c1NC(=O)CCl	27.4%	52.8% (active)	50.9% (active)	-31.6%
CC(=O)N1CCN(c2ccc(NC(=O)c3ccc([N+](=O)[O-])o3)cc2Cl)CC1	22.9%	60% (active)	65.1% (active)	-26.3%
O=[N+]([O-])c1ccc(N2CCN(S(=O)(=O)c3ccccc3)CC2)cc1NCc1cccnc1	6.64%	61% (active)	43.3% (active)	14.6%
O=C(NCc1ccc2c(c1)OCO2)c1nn(-c2ccccc2)c(=O)c2ccccc12	4.72%	52.2% (active)	53.3% (active)	-2.13%
COC(=O)c1cc2occc2n1CC(=O)Nc1ccc(C)cc1C	13.8%	66.8% (active)	51.6% (active)	1.15%
CCOC(=O)c1c(NC(=O)/C=C/C(=O)O)sc(C)c1-c1ccc(Cl)cc1	6.09%	59.2% (active)	48.9% (active)	5.25%
O=C(Nc1nc2c(Cl)cccc2s1)c1ccc([N+](=O)[O-])o1	10.3%	65.3% (active)	62.2% (active)	-6.76%
